A selection: hits, their analogues and other compounds. The true share with any hit is near 3%.
LDHA inh: blocks human lactate dehydrogenase A | P00338 | purified LDHA, NADH/diaphorase-resazurin fluorescence; active compounds read low | activity change, % (values are at about 110 or 230 µM) | 0.15% of 480,000 active; in the data active means activity change below about -30%; inconclusive means mostly about -25% to -30%
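Human LDH5 at 2 nM final in Tris HCl pH 7.4 with 0.06 mM NADH and 0.2 mM pyruvate, reacted 5 minutes at room temperature. Remaining NADH coupled via diaphorase/resazurin; resorufin fluorescence read at 0 and 20 minutes, normalized to enzyme-free and DMSO wells.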
BCR signal inh: inhibitors of chronic active B-cell receptor signaling; ABC-DLBCL IkBa-CBG/CBR reporter, luminescence ratio, 4 h; Potency, µM (highest dose often 46.1 µM), most hits filed as inhibitors; 0.05% of 340,000 active; AID 493014; active means well fitted inhibition curve with a large enough effect in the signal ratio, with a control signal flat, not every such curve was filed as active; inconclusive means small, poorly fitted or top-dose-only effect, or effect the other way, or a change in a side signal; the % refers to the signal ratio
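TMD8 human ABC-DLBCL cells with doxycycline-inducible IκBα–green luciferase fusion and unfused red luciferase, in 0.5% FBS medium; compounds up to 46 uM, 4 h at 37C. Green/red luminescence ratio, filter-overlap corrected, fitted to concentration-response curves.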
KCNH2 3.1 inh: inhibitors of human KCNH2 3.1 potassium channel isoform; U2OS KCNH2 3.1, thallium flux FluxOr; active compounds read low; 0.95% of 340,000 active; activity change, % (tested at about 1.8 µM);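 active means maximum activity change below -70%; inconclusive means maximum activity change from -70% to -50%; inactive means maximum activity change above -50%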;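 further: thallium influx rate constant from kinetic fluorescence after stimulation buffer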
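FluxOr-based Tl+ influx in U2OS cells transduced with KCNH2 3.1 virus; rate constants normalized to DMSO controls.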
KCNH2 WT inh: inhibitors of human wildtype KCNH2 potassium channel; Q12809; U2OS, BacMam KCNH2, thallium flux FluxOr; active compounds read low; activity change, % at 1.84 µM; 0.37% of 340,000 active;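 active means maximum activity change below -70%; inconclusive means maximum activity change between -70% and -50%; inactive means maximum activity change above -50%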
Target sequence (Q12809 whole entry, looked up): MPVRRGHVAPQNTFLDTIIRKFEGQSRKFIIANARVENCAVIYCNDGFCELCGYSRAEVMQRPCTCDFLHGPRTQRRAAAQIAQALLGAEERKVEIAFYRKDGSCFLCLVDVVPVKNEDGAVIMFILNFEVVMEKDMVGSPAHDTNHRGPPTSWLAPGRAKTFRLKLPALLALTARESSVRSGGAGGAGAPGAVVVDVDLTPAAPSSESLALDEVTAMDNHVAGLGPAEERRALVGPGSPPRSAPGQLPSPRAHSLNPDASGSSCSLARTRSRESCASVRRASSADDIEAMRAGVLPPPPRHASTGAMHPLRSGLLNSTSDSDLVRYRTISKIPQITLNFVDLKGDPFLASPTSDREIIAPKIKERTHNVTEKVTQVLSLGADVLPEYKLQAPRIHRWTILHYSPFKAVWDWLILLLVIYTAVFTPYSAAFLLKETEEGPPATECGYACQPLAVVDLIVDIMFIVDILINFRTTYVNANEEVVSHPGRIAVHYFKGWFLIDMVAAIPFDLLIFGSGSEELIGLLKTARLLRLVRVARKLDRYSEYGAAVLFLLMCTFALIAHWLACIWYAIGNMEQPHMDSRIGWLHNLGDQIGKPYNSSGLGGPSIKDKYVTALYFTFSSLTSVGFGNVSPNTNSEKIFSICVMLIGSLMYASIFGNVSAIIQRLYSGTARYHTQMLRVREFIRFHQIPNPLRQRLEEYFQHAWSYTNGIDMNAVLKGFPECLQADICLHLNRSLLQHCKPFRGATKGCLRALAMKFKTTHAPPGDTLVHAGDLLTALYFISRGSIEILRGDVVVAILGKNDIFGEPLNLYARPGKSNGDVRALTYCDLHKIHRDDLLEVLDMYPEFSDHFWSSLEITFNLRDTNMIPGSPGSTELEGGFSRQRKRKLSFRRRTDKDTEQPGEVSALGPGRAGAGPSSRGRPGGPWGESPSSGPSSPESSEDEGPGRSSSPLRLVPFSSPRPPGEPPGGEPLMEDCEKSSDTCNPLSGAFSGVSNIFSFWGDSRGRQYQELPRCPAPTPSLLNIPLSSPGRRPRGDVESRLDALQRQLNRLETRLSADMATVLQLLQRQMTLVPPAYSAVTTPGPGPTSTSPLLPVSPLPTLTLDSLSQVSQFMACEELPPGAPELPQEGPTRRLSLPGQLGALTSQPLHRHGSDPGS
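U2OS cells transduced with wild-type KCNH2 virus are loaded with FluxOr dye for 45 min, and thallium flux is measured in kinetic reads before and after stimulation buffer. Rate constants are normalized to DMSO controls.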
ClpP mod: qHTS Assay for Activators of ClpP; purified B. subtilis ClpP, FRET peptide cleavage, 20 min; Potency, µM (titrated, usually from 57.5 µM); 1.9% of 340,000 active; active means well fitted falling curve with a large enough effect; inconclusive means small, poorly fitted or top-dose-only effect; inactive means no such curve, though single readings can be large or run the other way; further: the source files actives as falling curves though it sought activators and does not explain the sign; nearly all actives have a fitted effect of over 65% in size
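Buffer: 100 mM Tris/HCl pH8, 100 mM KCl, 0.05% low protease BSA, 2.5% glycerol, 0.01% Tween-20. ClpP 10 microg/mL final; 20 min RT; delta FRET normalized to ADEP and DMSO controls.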
12-LOX inh: ALOX12 (human) lipoxygenase inhibition; purified 12hLO, xylenol orange hydroperoxide absorbance; Potency, µM (titrated, usually from 108 µM), usual class: inhibitors; 1.1% of 580,000 active; AID 1671190; active means well fitted inhibition curve with a large enough effect; inconclusive means small, poorly fitted or top-dose-only effect, or another doubt; inactive means no such curve, though single readings can be large or run the other way
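Hydroperoxide product was detected by ferrous iron/xylenol orange as the 573 to 405 nm absorbance ratio. Arachidonic acid at 40 uM (final) was turned over for 30 min at room temperature by 150 nM human 12hLO, pH 7.0 Hepes buffer, after 15 min compound preincubation.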
Each line names hits and unclear results; the compound was inactive in the other large screens; ! = not confirmed by another sample.

Cc1cc(C)c(S(=O)(=O)NCc2cccnc2)cc1C	none
O=C(c1ccccc1F)N1CCn2c(nnc2-c2cccnc2)C1	none (no result: LDHA inh, BCR signal inh, KCNH2 3.1 inh, KCNH2 WT inh, ClpP mod)
CCOC(=O)c1c(/N=C/c2cc(OC)cc([N+](=O)[O-])c2O)sc(C)c1C	12-LOX inh inconclusive
CC(C)(C)c1ccc(C(=O)NCCC(=O)O)cc1	none (no result: BCR signal inh, KCNH2 3.1 inh, KCNH2 WT inh, ClpP mod)
CC(CN1CCN(C/C=C/c2ccccc2)CC1)c1ccccc1 (stereo not given)	12-LOX inh 0.794µM
COc1ccc(NC(=O)Cn2c(Nc3ccc(F)c(C)c3)nc(C)cc2=O)cc1OC	12-LOX inh inconclusive (no result: BCR signal inh, KCNH2 3.1 inh, KCNH2 WT inh, ClpP mod)
O=C(O)c1cccc(N2C(=O)/C(=C/c3ccc([N+](=O)[O-])cc3)C=C2c2ccccc2)c1	BCR signal inh inconclusive, 12-LOX inh 35.5µM (no result: KCNH2 WT inh)
N#CC(c1ccncc1)(c1ncc(C(F)(F)F)cc1Cl)N1CCOCC1 (stereo not given)	12-LOX inh 45µM (no result: ClpP mod)
Cc1sc(NC(=O)/C=C/c2cccs2)c(C#N)c1C	12-LOX inh 7.94µM (no result: BCR signal inh, KCNH2 3.1 inh, KCNH2 WT inh, ClpP mod)
CC(CCc1ccco1)NC(=O)CCc1nnc2ccc(N3CCN(C)CC3)nn12 (stereo not given)	none (no result: BCR signal inh, KCNH2 3.1 inh, KCNH2 WT inh, ClpP mod)
Cc1nc2cc(-c3cccc(Cl)c3)nn2c(N2CCN(C(=O)c3ccco3)CC2)c1C	none (no result: LDHA inh, KCNH2 3.1 inh, KCNH2 WT inh, ClpP mod, 12-LOX inh)
O=C1CC(C(=O)Nc2ccc(Br)cc2)c2ccc(F)cc2N1 (stereo not given)	12-LOX inh inconclusive (no result: BCR signal inh, KCNH2 3.1 inh, KCNH2 WT inh, ClpP mod)
COC(=O)CSc1nc(N)c(C#N)c(-c2ccco2)c1C#N	BCR signal inh inconclusive
O=C(/C=C/c1cccs1)Nc1nc(-c2ccccc2)cs1	BCR signal inh inconclusive
CN(C)S(=O)(=O)c1cccc(NC(=S)N/N=C/c2cc(Br)ccc2O)c1	BCR signal inh inconclusive, 12-LOX inh 28µM (no result: ClpP mod)
Cc1cc(C)c2nc(NNC(=O)c3ccc(S(=O)(=O)N4CCCC(C)C4)cc3)sc2c1 (stereo not given)	12-LOX inh 5.6µM
O=C(NCc1ccc(C(F)(F)F)cc1)C12CN(Cc3ccccc3)CC1C(c1cccc([N+](=O)[O-])c1)=NO2 (stereo not given)	none
Cc1ccccc1-c1cc(C(=O)NCc2cccc(Br)c2)n(CC2CC(c3cccnc3)=NO2)n1 (stereo not given)	BCR signal inh inconclusive, 12-LOX inh 40µM
COc1nc(-c2ccccc2)ccc1-c1noc(COc2ccccc2)n1	ClpP mod 10µM, 12-LOX inh inconclusive (no result: BCR signal inh)
COc1nc(-c2ccccc2)ccc1-c1noc(-c2cccs2)n1	ClpP mod 20µM (no result: BCR signal inh)
O=C1CSC(=S)N1N=Cc1ccccc1O	12-LOX inh 6.31µM (no result: BCR signal inh)
Cc1noc(-c2cn(C3CCN(C(=O)Cc4ccc(OC(F)(F)F)cc4)CC3)nn2)n1	none (no result: LDHA inh, BCR signal inh, KCNH2 3.1 inh, KCNH2 WT inh, ClpP mod)
N#C/C(=C/c1ccc(N2CCOCC2)o1)c1ccc(Br)cc1	12-LOX inh 5.6µM
COc1ccc(OC)c(/C=N/NC(=O)CCCC(=O)Nc2cccc(Br)c2)c1	BCR signal inh inconclusive, ClpP mod 25.1µM
COc1cccc(CNC(=O)C23CN(Cc4ccccc4)CC2C(c2ccc([N+](=O)[O-])cc2)=NO3)c1 (stereo not given)	KCNH2 3.1 inh -102
COc1ccccc1-c1coc2cc(OC(=O)c3ccc(C)cc3)ccc2c1=O	none (no result: BCR signal inh, KCNH2 3.1 inh, KCNH2 WT inh, ClpP mod)
O=C1c2ccccc2NC(c2cccc(Cl)c2)N1N=C1CCCCCC1 (stereo not given)	ClpP mod 20µM
O/N=C1/CC/C(=N\O)c2nn(-c3ccccc3)nc21	BCR signal inh 5.8µM
O=C(O)c1ccc(CSC(F)F)cc1	none (no result: BCR signal inh, KCNH2 3.1 inh, KCNH2 WT inh, ClpP mod)
CCOc1ccc2nc(NS(=O)(=O)Cc3ccccc3)sc2c1	BCR signal inh 7.31µM
